TTR transcr act: increases transthyretin transcription. 92,000 tested, 1.3% active. SH-SY5Y TTR promoter Gaussia luciferase, luminescence; 100% = recombinant luciferase protein wells. AID 1117267. activation, % at 16.7 µM;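 active means activation above the mean of all tested compounds plus 3 SD, cut at about 9.5% in these data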;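 further: cells exposed to compounds for one day before reading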
TTR inh HuH7: decreases TTR transcription in HuH7 cells in activator counter-screen; shares compounds with TTR transcr act; HuH7 TTR promoter-Gaussia luciferase reporter, luminescence; inhibition, % at 16.7 µM; 1,100 tested, 4% active; AID 1117279;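 active means average inhibition above the solvent-only control wells' mean plus 3 SD, cut at about 15% in these data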;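 further: inhibitors lower well luminescence so higher value means more inhibition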
TTR act confirm: confirmation of human transthyretin transcription activators | SHSY5Y TTR promoter Gaussia luciferase, luminescence; 100% = purified Lucia enzyme wells, no cells | AID 1117280 | 1,100 tested, under 10 active | shares compounds with TTR transcr act | activation, % at 16.7 µM;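 active means mean activation above a set limit taken from the earlier primary screen, cut at about 11% in these data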
Of the large screens only hits and unclear results are named; the others gave an inactive call (follow-up assays come after a bar, where shown). The entries come from a sample that favours hits as a whole.

O=C1C(=O)N(Cc2ccc(-c3ccc(F)nc3)cc2)c2ccc(OC(F)(F)F)cc21	none
CN(C)S(=O)(=O)c1cccc(NC(=O)COC(=O)CCOc2ccccc2)c1	none
Cc1nn(C)c(C)c1/C=C(\C#N)C(N)=O	none
Cc1cc(C)cc(-n2ncc3c2CCCC3NC(=O)c2cc(C)[nH]n2)c1 (stereo not given)	none
Nc1c(C(=O)N2CCN(CCc3ccccc3)CC2)cnn1-c1ccccc1	none
CCOCCOc1cccc(C(=O)NC(C)c2ccc3ccccc3c2)c1 (stereo not given)	none
COC(=O)[C@]12C[C@H](CC(=O)N3CCCC3)C(=O)N(CCc3ccc(OC)c(OC)c3)C1=C[C@H](C(C)C)O[C@@H]2C1CC1	none
COc1ccc(C=NCCc2ccc(OC)c(OC)c2)cc1OC	none
COc1ccc(Cn2ccc3ccc(-c4ccc5ccn(C(=O)c6ccccc6C)c5c4)cc32)cc1	none
O=C(c1ccc(Cl)c(S(=O)(=O)N2CCOCC2)c1)N1CCCC1	none
O=C1CCCc2c1nc(-c1ccc(F)cc1)n2O	none
Cc1cccc(NS(=O)(=O)c2cc(C(=O)N3CCCC3)ccc2Cl)c1	TTR transcr act 10 | TTR inh HuH7 inactive | TTR act confirm inactive
COc1ccc(-n2cc(-c3ccc(OC(F)F)cc3)[n+]3c2CCCCC3)cc1	none
CC1(C)COC(c2ccc3c(c2)OCO3)OC1	none
CC1(C(=O)NS(=O)(=O)c2cccc(F)c2)CCN1C(=O)Cc1cccs1 (stereo not given)	none
CC(C)(C)OC(=O)CNC(=O)c1[nH]cnc1C(=O)NCCCCCNC(=O)OC(C)(C)C	none
CCOC(=O)C1CCN(C(=O)COc2ccc3c(c2)OCO3)CC1	none
CC(=O)N1CSCC1C(=O)NNS(=O)(=O)c1cccc(C(F)(F)F)c1 (stereo not given)	none
O=[N+]([O-])c1cccc(-c2nc(-c3ccccn3)no2)c1	none
COCCNC(=O)CN(CC1CCCO1)C(=O)CCC(=O)Nc1ccccn1 (stereo not given)	TTR transcr act 16 | TTR inh HuH7 inactive | TTR act confirm inactive
O=C(Nc1ccccc1)Nc1c(-c2ccccc2)nc2ncccn12	none
O=C(NCC(c1ccccc1)c1ccccc1)[C@H](Cc1ccccc1)NC1(C(=O)NC2CCCCC2)CCC1	none
CCCSc1nnc(NC(=O)c2ccco2)s1	none
CC1CCCCC1NS(=O)(=O)c1ccc(-n2cnnn2)cc1 (stereo not given)	none
O=S(Cc1cc(Sc2ccccc2)nc(-c2ccccc2)n1)c1ccccc1 (stereo not given)	TTR transcr act 12 | TTR inh HuH7 inactive | TTR act confirm inactive
COC(=O)C(CCCCNC(=O)OCc1ccccc1)NC(=O)CN (stereo not given)	none
C[C@@H]1CN([C@@H](C)CO)C(=O)c2cc(N(C)C)ccc2O[C@@H]1CN(C)S(C)(=O)=O	none
Clc1ccc(-c2cn(-c3ccc(Cl)cc3)c3[n+]2CCCCC3)cc1	none
Cc1c(S(=O)(=O)c2ccccn2)c(N)n(Cc2cccc(Cl)c2)c1C	none
O=[N+]([O-])c1cccc(-c2noc3c2-c2nc(Cc4cccc5ccccc45)sc2CC3)c1	TTR transcr act 34 | TTR inh HuH7 inactive | TTR act confirm inactive
COc1ccccc1C(=O)NC(=O)CSc1cccc[n+]1[O-]	none
CCC(C)[C@H](NC(=O)N1CC(=O)Nc2ccccc21)C(=O)N[C@@H](Cc1c[nH]c2ccccc12)C(=O)O (stereo not given in full)	TTR transcr act 12 | TTR inh HuH7 inactive | TTR act confirm inactive
O=C(NCCc1c[nH]c2ccccc12)OCc1cn(Cc2ccccc2C(F)(F)F)nn1	none
O=C(N/C(=C\c1cccs1)C(=O)N1CCOCC1)c1ccco1	none
O=C(CN1C(=O)NC(Cc2c[nH]c3ccccc23)C1=O)Nc1ccc(F)cc1F (stereo not given)	none
CC(=O)CC(=O)Nc1ccc2ccccc2c1	none
COc1ccc(/C=C/C(=O)Nc2ccc(OC)cc2[N+](=O)[O-])cc1	TTR transcr act 13 | TTR inh HuH7 inactive | TTR act confirm inactive
CN(C)S(=O)(=O)c1cccc(NC(=O)COC(=O)c2cn(-c3ccccc3)nc2-c2ccccc2)c1	TTR transcr act 15 | TTR inh HuH7 inactive | TTR act confirm inactive
COc1ccc(NC2=Nc3cccc4cccc2c34)cc1	TTR transcr act 14.9 | TTR inh HuH7 inactive | TTR act confirm inactive
COC(=O)[C@@]12C[C@@H](CC(=O)N3CCCCC3)C(=O)N(Cc3ccco3)C1=CCC(C)(C)C2	none
CCN(CC)S(=O)(=O)c1ccc2nnn(O)c2c1	none
CCOc1ccc(C(=O)Nc2cccc(C(=O)O)c2C)cc1Cl	none
CC1CCN(C(=O)C2CCC(CNS(=O)(=O)c3ccc4c(c3)C(C)(C)C(=O)N4C)CC2)CC1 (stereo not given)	none
CCC(C)Sc1ccc([C@@H]2[C@H]3C(=O)N(CC)C(=O)[C@H]3[C@]3(C(=O)OC)CCCCN23)cc1 (stereo not given in full)	none
COc1cc(-c2ccccc2)nc2ccccc12	none
CC(=O)c1cc(-c2cccc([N+](=O)[O-])c2)c(=O)n2c1CCC2	none
COCCN(C(=S)Nc1c(C)cccc1C)C(C)c1ccco1 (stereo not given)	none
c1ccc(OC2CCN(c3ncnc4sccc34)CC2)cc1	none
CC1(C)CC(=O)C2=C(C1)OC(N)=C(C#N)[C@@H]2c1ccccc1[N+](=O)[O-]	none
COc1ccccc1N1CCN(C(=O)CSc2nnc(NC(=O)C(C)C)s2)CC1	TTR transcr act 13 | TTR inh HuH7 inactive | TTR act confirm inactive
COc1cc(C(=O)N2C[C@@H]3CCC[C@H]2C3)ccc1OC1CCN(C(C)=O)CC1	TTR transcr act 16.1 | TTR inh HuH7 inactive | TTR act confirm inactive
Cc1cc([N+](=O)[O-])nn1CCCC(=O)NCc1ccccc1	none
COC(=O)c1ccccc1NC(=O)NC1CCCC1	TTR transcr act 15 | TTR inh HuH7 inactive | TTR act confirm inactive
Cc1ccc(SCc2nc(N)nc(Nc3ccccc3C)n2)c(C)c1	TTR transcr act 32 | TTR inh HuH7 inactive | TTR act confirm inactive
COc1ccc(-c2[nH]c(-c3ccc(SC)cc3)nc2SCC(=O)Nc2nccs2)cc1	none
CC(O)(c1ccc(F)c(F)c1)c1nc(-c2cccc(C(=O)O)c2)cs1 (stereo not given)	TTR transcr act 13 | TTR inh HuH7 inactive | TTR act confirm inactive
Cc1ccc(CN2CCCCC(NC(=O)c3ccc4ccccc4c3)C2=O)cc1 (stereo not given)	none
O=C(CCS(=O)(=O)c1ccc(Br)cc1)N1CCN(Cc2ccccc2)CC1	none
O=C(O)Cn1cc(C(=S)N2CCCCC2)c2ccccc21	none
O=C(CCCSc1nc2ccccc2s1)NCc1ccc2c(c1)OCO2	none
CC(=O)c1c(C)nc(C)nc1NC(=O)Cc1ccccc1	none
COC(=O)c1sccc1NC(=O)c1cccc(OC)c1	none
Cc1cc(C)c(NC(=O)COC(=O)c2c(C)noc2C)c(Cl)c1	none
CN1CCN(C(=O)/C(=C\c2cccs2)NC(=O)c2ccco2)CC1	TTR transcr act 9.7 | TTR inh HuH7 inactive | TTR act confirm inactive
O=C(NCCCN=C1NS(=O)(=O)c2ccccc21)c1ccc(Cl)cc1	none
COc1ccc(/C(C)=N/NC(=O)CNC(=O)CCc2ccccc2)c(OC)c1	none
Cc1cc(C)c(C)c(OCC(=O)O/N=C(\N)c2cccnc2)c1	none
N/C(=N\O)c1cccc(CS(=O)(=O)c2ccccn2)c1	TTR transcr act 10.0 | TTR inh HuH7 inactive | TTR act confirm inactive
CN(C)Cc1n[nH]c(=O)c2ccccc12	TTR transcr act 26 | TTR inh HuH7 inactive | TTR act confirm inactive
Fc1cccc(F)c1-c1nc2c(s1)CCc1onc(-c3ccc(Br)cc3)c1-2	none

Compound activity deposited in PubChem by The Scripps Research Institute Molecular Screening Center.
